{"source": "the supplement of paper PMC11732987", "about": "“Enantioselective OTUD7B fragment discovery through chemoproteomics screening and high-throughput optimisation” (Communications Chemistry, 2025)", "assay_in_all_cases": "log2 ratio of Biotin-Ahx-Ub-VS probe labelling (fragment/DMSO); higher = less target engagement (more negative = stronger competition), active = hit call of the paper (q ≤ 0.05, log2 ratio ≤ -1)", "details_in_all_cases": "compound concentration: 200 uM; treatment time: 3 h", "key": {"OTUD6B": {"target": "T1, OTUD6B (UniProt Q8N6M0)", "T1 sequence (whole entry)": "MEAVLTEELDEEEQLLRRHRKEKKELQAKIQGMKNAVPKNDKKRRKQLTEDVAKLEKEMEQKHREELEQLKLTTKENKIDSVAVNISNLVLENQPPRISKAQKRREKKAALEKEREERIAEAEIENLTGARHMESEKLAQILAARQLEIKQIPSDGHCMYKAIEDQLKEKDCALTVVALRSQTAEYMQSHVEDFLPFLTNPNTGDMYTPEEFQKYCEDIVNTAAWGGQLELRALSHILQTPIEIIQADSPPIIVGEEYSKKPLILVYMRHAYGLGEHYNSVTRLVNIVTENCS", "how_it_was_run": "(§1)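 Average log2 ratios of fragment over vehicle were obtained by unpaired t-test from global-median-normalised Spectronaut label-free quantities. Proteins with ≥2 unique peptides were included. HEK293T lysate (495 µg per sample) was treated in triplicate with fragment at 200 µM or vehicle for 3 h, then with Biotin-Ahx-Ub-VS at 0.5 µM final for 1 h, and labelled DUBs were NeutrAvidin-enriched and run by diaPASEF LC-MS/MS.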"}, "OTUD7B": {"target": "T2, OTUD7B (UniProt Q6GQQ9)", "T2 sequence (whole entry)": "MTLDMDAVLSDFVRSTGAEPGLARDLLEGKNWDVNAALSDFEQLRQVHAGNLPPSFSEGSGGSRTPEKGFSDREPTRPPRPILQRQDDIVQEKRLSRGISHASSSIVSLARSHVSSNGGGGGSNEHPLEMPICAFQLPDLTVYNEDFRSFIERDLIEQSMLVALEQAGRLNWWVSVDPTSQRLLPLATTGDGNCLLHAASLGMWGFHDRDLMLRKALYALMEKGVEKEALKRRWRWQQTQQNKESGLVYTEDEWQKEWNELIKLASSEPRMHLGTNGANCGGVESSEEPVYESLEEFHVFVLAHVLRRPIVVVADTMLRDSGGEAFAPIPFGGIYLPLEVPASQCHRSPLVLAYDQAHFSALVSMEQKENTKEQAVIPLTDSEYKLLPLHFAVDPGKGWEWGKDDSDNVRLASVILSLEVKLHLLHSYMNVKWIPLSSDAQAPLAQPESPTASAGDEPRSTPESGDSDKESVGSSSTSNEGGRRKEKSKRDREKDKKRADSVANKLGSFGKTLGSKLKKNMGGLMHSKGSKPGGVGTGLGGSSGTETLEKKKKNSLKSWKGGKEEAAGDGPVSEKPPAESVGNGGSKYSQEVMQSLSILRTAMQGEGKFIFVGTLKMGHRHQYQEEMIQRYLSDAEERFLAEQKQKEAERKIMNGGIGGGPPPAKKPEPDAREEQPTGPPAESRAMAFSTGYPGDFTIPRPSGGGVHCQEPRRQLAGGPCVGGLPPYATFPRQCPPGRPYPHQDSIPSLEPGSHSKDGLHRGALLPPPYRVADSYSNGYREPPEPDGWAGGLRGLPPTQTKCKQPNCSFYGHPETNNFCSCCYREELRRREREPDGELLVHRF", "how_it_was_run": "as §1"}, "PRPF8": {"target": "PRPF8 (UniProt Q6P2Q9)", "how_it_was_run": "as §1"}, "PSMD7": {"target": "T3, PSMD7 (UniProt P51665)", "T3 sequence (whole entry)": "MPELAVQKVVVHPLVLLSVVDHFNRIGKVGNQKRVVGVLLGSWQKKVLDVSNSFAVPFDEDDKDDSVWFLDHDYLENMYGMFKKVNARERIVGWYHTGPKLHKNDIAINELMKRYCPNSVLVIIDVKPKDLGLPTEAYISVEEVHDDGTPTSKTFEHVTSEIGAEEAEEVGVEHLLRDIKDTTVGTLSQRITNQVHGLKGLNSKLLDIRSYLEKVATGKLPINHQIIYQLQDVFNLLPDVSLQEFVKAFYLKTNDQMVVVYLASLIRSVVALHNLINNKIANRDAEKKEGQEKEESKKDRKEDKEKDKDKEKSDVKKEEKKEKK", "how_it_was_run": "as §1"}, "UCHL1": {"target": "UCHL1 (UniProt P09936)", "sequence (P09936 whole entry, looked up)": "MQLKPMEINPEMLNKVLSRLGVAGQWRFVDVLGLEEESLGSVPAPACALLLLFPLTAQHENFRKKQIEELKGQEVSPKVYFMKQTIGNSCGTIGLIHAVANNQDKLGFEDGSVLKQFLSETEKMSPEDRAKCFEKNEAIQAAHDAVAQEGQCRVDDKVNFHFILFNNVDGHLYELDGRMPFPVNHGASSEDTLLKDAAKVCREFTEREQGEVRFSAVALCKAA", "how_it_was_run": "as §1"}, "UCHL3": {"target": "T4, UCHL3 (UniProt P15374)", "T4 sequence (whole entry)": "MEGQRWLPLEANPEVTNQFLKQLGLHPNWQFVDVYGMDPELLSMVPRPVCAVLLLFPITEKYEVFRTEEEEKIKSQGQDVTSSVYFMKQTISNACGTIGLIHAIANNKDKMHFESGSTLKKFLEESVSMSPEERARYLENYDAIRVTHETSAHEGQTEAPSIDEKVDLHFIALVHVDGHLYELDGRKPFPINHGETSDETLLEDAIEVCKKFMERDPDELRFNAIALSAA", "how_it_was_run": "as §1"}, "UCHL5": {"target": "T5, UCHL5 (UniProt Q9Y5K5)", "T5 sequence (whole entry)": "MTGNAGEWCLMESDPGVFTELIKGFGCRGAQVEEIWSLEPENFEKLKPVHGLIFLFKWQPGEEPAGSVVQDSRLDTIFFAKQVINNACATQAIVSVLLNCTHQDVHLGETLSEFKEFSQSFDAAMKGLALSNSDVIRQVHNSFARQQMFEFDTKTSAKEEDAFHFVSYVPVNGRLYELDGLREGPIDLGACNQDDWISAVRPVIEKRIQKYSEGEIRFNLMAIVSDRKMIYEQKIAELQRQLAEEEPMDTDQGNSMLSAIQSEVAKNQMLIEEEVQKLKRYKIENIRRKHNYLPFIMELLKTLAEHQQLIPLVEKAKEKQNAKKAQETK", "how_it_was_run": "as §1"}, "USP10": {"target": "USP10 (UniProt Q14694)", "sequence (Q14694 whole entry)": "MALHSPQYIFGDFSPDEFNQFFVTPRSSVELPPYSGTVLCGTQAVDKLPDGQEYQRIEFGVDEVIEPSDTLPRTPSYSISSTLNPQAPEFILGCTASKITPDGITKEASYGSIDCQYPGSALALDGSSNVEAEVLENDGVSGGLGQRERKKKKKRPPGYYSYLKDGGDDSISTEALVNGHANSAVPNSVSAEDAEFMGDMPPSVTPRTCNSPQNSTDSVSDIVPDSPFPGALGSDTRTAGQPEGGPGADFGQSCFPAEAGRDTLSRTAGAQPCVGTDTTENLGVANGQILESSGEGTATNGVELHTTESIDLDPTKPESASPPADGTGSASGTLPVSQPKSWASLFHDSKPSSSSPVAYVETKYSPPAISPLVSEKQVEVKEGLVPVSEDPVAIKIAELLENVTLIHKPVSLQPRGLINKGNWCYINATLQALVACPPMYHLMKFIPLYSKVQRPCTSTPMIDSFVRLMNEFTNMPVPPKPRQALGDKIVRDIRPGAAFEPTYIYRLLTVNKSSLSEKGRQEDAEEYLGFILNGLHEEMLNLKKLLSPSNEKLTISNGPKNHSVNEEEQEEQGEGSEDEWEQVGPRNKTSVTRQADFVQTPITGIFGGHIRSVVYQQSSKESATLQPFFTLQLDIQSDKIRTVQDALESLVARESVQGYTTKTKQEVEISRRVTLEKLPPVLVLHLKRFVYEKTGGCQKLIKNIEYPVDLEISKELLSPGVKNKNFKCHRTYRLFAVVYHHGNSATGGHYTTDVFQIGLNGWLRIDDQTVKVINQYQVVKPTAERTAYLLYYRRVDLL", "how_it_was_run": "as §1"}, "USP15": {"target": "T6, USP15 (UniProt Q9Y4E8)", "T6 sequence (whole entry)": "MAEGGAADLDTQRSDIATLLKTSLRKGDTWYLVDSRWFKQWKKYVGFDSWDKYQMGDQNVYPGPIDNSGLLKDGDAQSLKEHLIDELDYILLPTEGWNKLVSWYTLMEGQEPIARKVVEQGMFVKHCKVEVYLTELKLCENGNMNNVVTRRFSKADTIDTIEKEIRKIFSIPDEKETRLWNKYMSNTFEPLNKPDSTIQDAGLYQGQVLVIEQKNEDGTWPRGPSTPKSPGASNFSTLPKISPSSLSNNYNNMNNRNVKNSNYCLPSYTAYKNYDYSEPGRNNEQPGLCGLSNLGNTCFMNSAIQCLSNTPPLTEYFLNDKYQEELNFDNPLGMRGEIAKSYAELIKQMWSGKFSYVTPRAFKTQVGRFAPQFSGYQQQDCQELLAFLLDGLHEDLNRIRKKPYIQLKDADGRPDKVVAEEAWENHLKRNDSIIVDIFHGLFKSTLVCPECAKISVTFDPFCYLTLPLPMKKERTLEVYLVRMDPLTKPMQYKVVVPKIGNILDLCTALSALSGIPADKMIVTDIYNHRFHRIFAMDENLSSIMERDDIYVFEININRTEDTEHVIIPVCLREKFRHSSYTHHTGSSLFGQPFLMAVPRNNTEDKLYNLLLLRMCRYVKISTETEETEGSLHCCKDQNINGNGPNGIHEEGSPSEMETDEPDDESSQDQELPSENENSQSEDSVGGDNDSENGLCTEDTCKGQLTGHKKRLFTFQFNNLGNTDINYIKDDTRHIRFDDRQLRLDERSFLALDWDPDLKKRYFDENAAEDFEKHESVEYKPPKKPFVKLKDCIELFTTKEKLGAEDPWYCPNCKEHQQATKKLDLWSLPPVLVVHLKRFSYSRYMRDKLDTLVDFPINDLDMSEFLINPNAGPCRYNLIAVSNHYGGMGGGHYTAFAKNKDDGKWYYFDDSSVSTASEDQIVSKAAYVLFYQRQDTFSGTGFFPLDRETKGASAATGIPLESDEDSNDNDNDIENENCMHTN", "how_it_was_run": "as §1"}, "USP16": {"target": "USP16 (UniProt Q9Y5T5)", "sequence (Q9Y5T5 whole entry, looked up)": "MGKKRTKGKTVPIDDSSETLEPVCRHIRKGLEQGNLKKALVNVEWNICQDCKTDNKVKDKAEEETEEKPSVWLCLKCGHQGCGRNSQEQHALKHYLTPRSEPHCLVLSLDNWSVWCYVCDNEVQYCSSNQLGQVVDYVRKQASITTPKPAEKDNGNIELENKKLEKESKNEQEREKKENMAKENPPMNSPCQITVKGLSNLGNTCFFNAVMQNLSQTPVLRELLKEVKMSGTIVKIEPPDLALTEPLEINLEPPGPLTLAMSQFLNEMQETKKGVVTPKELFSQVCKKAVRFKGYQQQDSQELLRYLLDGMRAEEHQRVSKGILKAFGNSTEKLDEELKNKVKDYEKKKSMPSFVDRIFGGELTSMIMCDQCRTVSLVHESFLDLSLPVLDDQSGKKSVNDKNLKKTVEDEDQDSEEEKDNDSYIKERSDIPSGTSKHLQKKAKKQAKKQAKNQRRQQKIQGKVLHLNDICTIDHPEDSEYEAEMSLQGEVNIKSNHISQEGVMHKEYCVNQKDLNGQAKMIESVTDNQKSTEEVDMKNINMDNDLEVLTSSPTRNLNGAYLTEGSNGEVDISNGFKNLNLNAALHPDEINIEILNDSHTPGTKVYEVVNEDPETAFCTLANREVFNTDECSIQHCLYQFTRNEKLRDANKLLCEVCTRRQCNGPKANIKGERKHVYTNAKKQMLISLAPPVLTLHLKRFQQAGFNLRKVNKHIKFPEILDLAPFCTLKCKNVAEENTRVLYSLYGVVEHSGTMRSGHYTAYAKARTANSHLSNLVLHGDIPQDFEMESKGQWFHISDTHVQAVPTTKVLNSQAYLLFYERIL", "how_it_was_run": "as §1"}}, "note": "Values without a mark were called inactive."}
{"smiles": "Cc1ccc2nnc(CNC(=O)CCl)n2c1", "values": [{"measurement": "log2 ratio of Biotin-Ahx-Ub-VS probe labelling", "setting": "OTUD6B", "value": 0.146}, {"measurement": "log2 ratio of Biotin-Ahx-Ub-VS probe labelling", "setting": "OTUD7B", "value": -0.395}, {"measurement": "log2 ratio of Biotin-Ahx-Ub-VS probe labelling", "setting": "PRPF8", "value": 0.153}, {"measurement": "log2 ratio of Biotin-Ahx-Ub-VS probe labelling", "setting": "PSMD7", "value": 0.238}, {"measurement": "log2 ratio of Biotin-Ahx-Ub-VS probe labelling", "setting": "UCHL1", "value": "-1 (active)"}, {"measurement": "log2 ratio of Biotin-Ahx-Ub-VS probe labelling", "setting": "UCHL3", "value": 0.34}, {"measurement": "log2 ratio of Biotin-Ahx-Ub-VS probe labelling", "setting": "UCHL5", "value": -0.0479}, {"measurement": "log2 ratio of Biotin-Ahx-Ub-VS probe labelling", "setting": "USP10", "value": -0.0942}, {"measurement": "log2 ratio of Biotin-Ahx-Ub-VS probe labelling", "setting": "USP15", "value": -0.0934}, {"measurement": "log2 ratio of Biotin-Ahx-Ub-VS probe labelling", "setting": "USP16", "value": -0.0611}]}
